Measured values taken from PubChem BioAssay (EPA / NIEHS).
Calls of active or inactive are those of the source. Rule for the calls: active = hit-call score of the fitted dose curve at least 0.9, where 1 is the maximum; inactive = score below 0.9.

assay: CEETOX_H295R_11DCORT: CeeTox H295R High-throughput Steroidogenesis Assay for 11-Deoxycortisol (11DCORT) (AID 2283432); details: actives raise or lower the signal;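 for AC50: 11-deoxycortisol secreted into the medium measured by LC-MS/MS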
Description: CEETOX_H295R is a cell-based, multiplexed-readout assay that uses H295R, a human adrenal gland cell line, with measurements taken at 48 hours after chemical dosing in a 96-well plate.CEETOX_H295R_11DCORT is one of 23 assay component(s) measured or calculated from the CEETOX_H295R assay. It is designed to make measurements of hormone induction, a form of inducible reporter, as detected with absorbance signals by HPLC-MS-MS technology.Data from the assay component CEETOX_H295R_11DCORT was analyzed into 1 assay endpoint. This assay endpoint, CEETOX_H295R_11DCORT, was analyzed with bidirectional fitting relative to DMSO as the negative control and baseline of activity. Using a type of inducible reporter, gain or loss-of-signal activity using HPLC-MS-MS was used to understand synthesis of 11-Deoxycortisol in H295R cell line at 48hr of chemical exposure. To generalize the intended target to other relatable targets, this assay endpoint is annotated to the steroid hormone intended target family, where the subfamily is glucocorticoids.
Cell culture and media preparation procedures were conducted in accordance with OECD Test No. 456 guidelines, with minor modifications. H295R cells (ATCC CRL-2128) were expanded for 5 passages and frozen in batches in liquid nitrogen. Prior to the steroidogenesis assay, H295R cells were thawed and passed at least 4 times. The maximum passage was 10. Cells were maintained in a 1:1 mixture of DMEM/F12 supplemented with 5ml/L ITS+ Premix (BD Bioscience) and 12.5 ml/L Nu-Serum (BD Bioscience). After seeding cells into 96-well plates at 50-60% confluency, cells were allowed to adhere overnight. Prior to chemical testing, culture medium was replaced with 175 uL medium containing 10 uM forskolin to stimulate steroidogenesis for 48 hours. Following prestimulation, forskolin medium was replaced with medium containing test chemical solubilized in DMSO (ensuring a final concentration of 0.1% DMSO). Test chemicals were incubated for 48 hours, then the medium was removed and split into 2 vials containing approximately 75uL each, and stored at -80 C prior to hormone analysis. For steroid quantification, media samples were shipped to OpAns, LLC (Durham, NC) on dry ice, and samples were thawed to room temperature prior to liquid-liquid extraction. Steroid hormones were extracted from media samples using methyl tertbutyl ether (MTBE). An extra derivatization with dansyl chloride was included for estrogen (estrone and estradiol) detection only. Steroid hormones were separated by HPLC, eluted using a reverse phase C18 gradient with electrospray positive ionization, followed by quantification by tandem mass spectrometry (MS/MS). Data were acquired on a MassHunter Workstation Acquisition version B03.01 (Agilent Technologies, Inc.) and processed using MassHunter Quantitative Analysis for QQQ. Accuracy was determined for each hormone analyte from 3 standards to determine upper and lower limits of quantification (ULOQ and LLOQ, respectively) using a 7-point standard curve. Precision and accuracy of the extraction and quantification methods were calculated as the percent relative standard deviation (%RSD) of the spiked standards and percent spiked standard recovered, respectively. The goal was to achieve 100% accuracy (i.e., recover all spiked-in standard at quantification with minimal loss during run time) and good precision (i.e., have %RSD <15% to ensure reproducibility). Test medium was removed following chemical exposure, and cell viability was evaluated in the same wells by MTT. MTT procedures were as follows: after removal of test medium, 500 uL of 0.5 mg/ml of 3-[4,5-dimethylthiazol-2-y]2,5-diphenyltetrazoliumbromide solution was added to the cells. Following a 4-hour incubation at 37 C and 5% CO2 to allow formazan-crystal formation, the MTT solution was removed and blue formazan salt crystals were solubilized using 500uL anhydrous isopropanol with shaking for 20 minutes. […]

Row | SMILES | AC50 | outcome
1 | Oc1ccc(C(c2ccc(O)cc2)C(Cl)(Cl)Cl)cc1 | 2.85 µM (active) | 
2 | CCCCOC(=O)[C@@H](C)Oc1ccc(Oc2ccc(C(F)(F)F)cn2)cc1 |  | inactive
3 | S=C(S)NCCNC(=S)S.[Mn+2].[S-]C([S-])=NCCN=C([S-])[S-].[Zn+2] |  | inactive
4 | S=C([S-])NCCNC(=S)[S-].[Mn+2] |  | inactive
5 | C[C@]12C[C@H](O)[C@H]3[C@@H](CCC4=CC(=O)CC[C@@]43C)[C@@H]1CC[C@@H]2C(=O)CO | 34.4 µM (active) | 
6 | CN(C)C(=O)Nc1ccc(Cl)c(Cl)c1 |  | inactive
7 | CCCCC(CC)CN1C(=O)C2C3C=CC(C3)C2C1=O (stereo not given) |  | inactive
8 | CSC(=O)c1cccc2nnsc12 |  | inactive
9 | CCCN(CCC)C(=O)SCC |  | inactive
10 | C#C[C@]1(O)CC[C@H]2[C@@H]3CCC4=CC(=O)CC[C@@H]4[C@H]3CC[C@@]21CC |  | inactive
11 | CC1(C)C(C=C(Cl)Cl)C1C(=O)OCc1cccc(Oc2ccccc2)c1 (stereo not given) | 11.3 µM (active) | 
12 | c1ccc2[nH]c(-c3cscn3)nc2c1 |  | inactive
13 | CCCCCOC(=O)COc1cc(N2C(=O)C3=C(CCCC3)C2=O)c(F)cc1Cl |  | inactive
14 | CC(=O)S[C@@H]1CC2=CC(=O)CC[C@]2(C)[C@H]2CC[C@@]3(C)[C@@H](CC[C@@]34CCC(=O)O4)[C@H]12 | 1.76 µM (active) | 
15 | C=CCOC(Cn1ccnc1)c1ccc(Cl)cc1Cl (stereo not given) | 0.775 µM (active) | 
16 | CCOC(=O)C(C)Oc1ccc(Oc2cnc3cc(Cl)ccc3n2)cc1 (stereo not given) |  | inactive
17 | CC(C)(C)[C@@H](O)[C@@H](Cc1ccc(Cl)cc1)n1cncn1 |  | inactive
18 | CCOC(=O)c1ccc(O)cc1 | 85.1 µM (active) | 
19 | C#CCOC(=O)[C@@H](C)Oc1ccc(Oc2ncc(Cl)cc2F)cc1 | 9.92 µM (active) | 
20 | O=C(Nc1ccc([N+](=O)[O-])cc1Cl)c1cc(Cl)ccc1O |  | inactive
